From the supplement of paper PMC6555819

How the values were obtained:
Assay in all cases: PBM binding z-score (relative to random genomic background probes); higher = stronger binding; sequences stand for … in GC…GCGATTGACAGCGTAGAATGAAGG
[1] = test system: FXR:RXRa (NR concentration 270 nM, RXRa partner concentration 90 nM)
Outline: (§1)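 Binding z-scores take random background probes as their reference. They come from custom Agilent 4×180K protein-binding microarrays incubated 1 h with ligand-free nuclear receptor dimers, with antibodies against each partner (one per run) detecting binding. Scanned fluorescence was regression-normalized.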

[2] = test system: LXRa:RXRa (NR concentration 270 nM, RXRa partner concentration 90 nM)
Outline: as §1

[3] = test system: LXRa homodimer (NR concentration 270 nM)
Outline: as §1

[4] = test system: LXRb:RXRa (NR concentration 270 nM, RXRa partner concentration 90 nM)
Outline: as §1

[5] = test system: LXRb homodimer (NR concentration 270 nM)
Outline: as §1

[6] = test system: PPARa:RXRa (NR concentration 270 nM, RXRa partner concentration 90 nM)
Outline: as §1

[7] = test system: PPARg:RXRa (NR concentration 180 nM, RXRa partner concentration 90 nM)
Outline: as §1

[8] = test system: PPARg:RXRa 270nM:90nM, anti-RXR (NR concentration 270 nM, RXRa partner concentration 90 nM)
Outline: as §1

[9] = test system: PPARg:RXRa 30nM:10nM, anti-RXR (NR concentration 30 nM, RXRa partner concentration 10 nM)
Outline: as §1

[10] = test system: PPARg:RXRa 90nM:30nM, anti-RXR (NR concentration 90 nM, RXRa partner concentration 30 nM)
Outline: as §1

| Sequence | PBM binding z-score [1] | PBM binding z-score [2] | PBM binding z-score [3] | PBM binding z-score [4] | PBM binding z-score [5] | PBM binding z-score [6] | PBM binding z-score [7] | PBM binding z-score [8] | PBM binding z-score [9] | PBM binding z-score [10] |
| --- | --- | --- | --- | --- | --- | --- | --- | --- | --- | --- |
| ATCTCTAGGTTAGACTCAGTTCAGTGAAGAACGC | 1 | 1.74 | 1.7 | 1.12 | 1.27 | 0.772 | 0.251 | 0.742 | 0.423 | 0.508 |
| ACACACAGGTGAGTGAAGGTAACTCAGCTGGACG | 0.469 | 0.195 | -0.241 | -0.0782 | -0.78 | 0.352 | 0.931 | 0.0284 | -0.027 | -0.278 |
| CCTACTGGGCCACAAAAGGTCATTGATTCAGTGA | 3.28 | 5.83 | 5.25 | 4.37 | 0.347 | 4.79 | 4.35 | 4.41 | 1.88 | 3.74 |
| TCTGCTAGGTCAGTTGGTCGGCTAACGAGCTGCC | 0.77 | 0.605 | -0.503 | 0.189 | 0.554 | 1.17 | -0.329 | 1.54 | 1.35 | 1.7 |
| GTACCAAGGAGAATAGGTCGTTGATGAGTAGGCG | -0.287 | -0.0565 | -0.284 | -0.316 | -0.56 | 0.108 | 0.546 | 0.112 | -0.237 | -0.0411 |
| AGAATGAGGATACCAAAGATCAGGGAAACGCTTG | 0.11 | -0.468 | -0.437 | -0.336 | -0.365 | -0.155 | 0.826 | 0.344 | 0.225 | 0.512 |
| ATATGTAGGTTACATCCTGGTCATTCAGGCTATG | 0.666 | 2.03 | 0.602 | 1.28 | 0.798 | 3.16 | 5.21 | 4.44 | 2 | 3.57 |
| CGTCCAAGGTCATAGGAGGCCAGTGAAGACAGAT | 7.24 | 5.75 | 1.07 | 4.34 | 0.536 | 5.51 | 4.37 | 5.03 | 1.54 | 3.73 |
| TCTCGGAGGCCACGAAGGTCAGAGCTTTCCAGAG | 0.966 | 1.34 | -0.257 | 1.25 | -1.36 | 2.21 | 0.256 | 1.82 | 1.63 | 1.54 |
| AGTCAAAGTTCAGGCCGAGGTAACGTAAAGCACG | 4.1 | 4.03 | 1.27 | 1.71 | 0.0903 | 3.25 | 4.14 | 5.07 | 1.71 | 4.1 |
| GCTAGCAGGCCATTTGGGTCACCCAATGACGGGC | 0.339 | -0.142 | -0.557 | 0.0231 | -1.02 | 1.67 | 0.947 | 0.784 | -0.28 | 0.167 |
| TCTGCTAGGGCAGTTGGTCAGCTAACGAGCTGCC | -0.253 | -0.634 | -0.708 | -0.857 | -0.624 | -0.359 | -0.953 | 0.135 | 0.729 | 0.414 |
| CGTCCAAGGTCAGCAGGTTAGTGAAAGCGACGTG | 4.92 | 3.23 | -0.206 | 2.36 | -0.346 | 4.15 | 2.77 | 3.33 | 0.363 | 1.88 |
| CCTACTGGGCCAAAAAGGTCATTTATGCCGATAA | 3.57 | 4.05 | 4.05 | 4.58 | 0.674 | 4.48 | 3.08 | 3.67 | 1.23 | 2.79 |
| TATCCTAGGTCATGGGCCAGTATACCACGCGAAC | 5 | 5.58 | 3.83 | 3.5 | 1.69 | 4.57 | 5.5 | 5.51 | 3.05 | 4.89 |
| TCTGCTAGTTCAACGATGGTCAGCTAATCTGCTA | 0.141 | 0.175 | -0.555 | -0.303 | -0.648 | 0.264 | -0.456 | 0.558 | 1.26 | 0.99 |
| TTGCCTAGGTCATGCGGGCCAGTATAGTGTCGGC | 4.05 | 2.72 | 0.0559 | 1.52 | -0.792 | 3.42 | 2.01 | 2.28 | -0.182 | 1.06 |

| Sequence | PBM binding z-score [1] | PBM binding z-score [2] | PBM binding z-score [3] | PBM binding z-score [4] | PBM binding z-score [5] | PBM binding z-score [6] | PBM binding z-score [7] | PBM binding z-score [8] | PBM binding z-score [9] | PBM binding z-score [10] |
| --- | --- | --- | --- | --- | --- | --- | --- | --- | --- | --- |
| ACTAGCAGGCCAAGGGTCACACAAGATTAGTCCG | 3.44 | 3.18 | 0.449 | 3.38 | -0.147 | 4.88 | 8.73 | 6.99 | 6.3 | 7.72 |
| CGAACTTGGTCATTGACAGGACAGTGAATAGTAA | 0.086 | -0.0975 | -0.179 | 0.228 | -0.101 | 0.267 | 0.262 | 0.00224 | -0.244 | -0.0611 |
| TCATATAGGTAAAAGGTGAAAGCCGGTGTGGTAA | 1.71 | 2.07 | 0.0111 | 1.77 | -0.0293 | 5.73 | 8.8 | 8.59 | 8.83 | 9.1 |
| CCTAGTTGGTCAGGAGGTCACACAACGGATATGA | 3.71 | 3.52 | 1.69 | 3.53 | 0.623 | 4.25 | 3.47 | 4.16 | 1.47 | 3.3 |
| CGTCCAGGGTCAATGCTAGGTCAGTGAAAGCATT | 6.33 | 5.16 | 0.988 | 4.06 | -0.00452 | 5.61 | 4.11 | 4.59 | 1.57 | 3.18 |
| CCTAGCAGGCCAATCCGGGTCACTCAAGGCTTGA | 2.13 | 1.84 | -0.396 | 1.47 | -0.923 | 2.78 | 0.787 | 1.02 | -0.565 | 0.469 |
| ATATGTAGGTTAGATCCGGGTCATTCAGGCTATG | 1.55 | 2.3 | 0.843 | 1.99 | 0.185 | 3.74 | 4.17 | 3.71 | 1.53 | 2.86 |
| TCATCTAGGTAAACAGGTGAAAGTCCGTAAGTTA | 1.02 | 0.956 | 0.17 | 1.04 | 0.174 | 2.4 | 3.14 | 3.94 | 3.92 | 3.86 |
| CCTAGAAGGCCAATCTGGGTCACTCAAGGCTTGA | 1.99 | 3.1 | -0.29 | 2.04 | -0.793 | 3.72 | 2.93 | 2.57 | 0.176 | 1.97 |
| CCGACTGGGGCAAGGTTTCCATAACGCACAGCCA | -0.141 | -0.322 | -0.44 | -0.321 | -0.889 | 0.606 | 2.28 | 2.75 | 0.608 | 1.97 |
| CCTACTGGGCCAAAAAGGTCACTGATGCCGATAA | 2.83 | 3.29 | 1.36 | 3.63 | -0.14 | 4.64 | 3.78 | 4.35 | 1.79 | 3.78 |
| TCGAGTAGGTTAGGGGGATTCAGAATGGCGTCGA | 0.594 | 0.704 | 0.047 | 2.05 | 5.63 | 1.63 | 1.42 | 3.21 | 2.01 | 2.69 |
| GGAACGAGGGCATTCGGGTTGATAGCATGGCGAT | 1.28 | 1.22 | -0.291 | 0.287 | -0.152 | 1.74 | 0.887 | 0.703 | -0.367 | 0.323 |
| ACTCGGACGACAAAGGTCAGAGCTACGCCAGTGA | 3.61 | 4.04 | 1.27 | 3.23 | 0.325 | 4.37 | 4.45 | 5.09 | 2.65 | 4.51 |
| CGAACGAGGGCATGAGTTTATAGCAAATGCCGAT | 0.448 | 0.306 | -0.244 | 0.294 | -1.03 | 1.43 | 1.45 | 1.38 | 0.138 | 0.962 |
| CAAACTAGGTCACCGAGGTCAAAGTCCGTGCGTA | 7 | 6.22 | 5.91 | 5.75 | 1.25 | 6.56 | 10.2 | 8.39 | 6.43 | 8.33 |
| TCATATAGGTAAGAGGTGAAAGTCGGTGTGGTAA | 1.83 | 1.71 | 0.368 | 1.64 | -0.0245 | 4.31 | 7.08 | 7.24 | 6.37 | 7.94 |
